SMILES strings stand for the structures. Values joined by “and” are separate entries in the source; they are usually repeats but may differ in a detail not shown here. Identical values can stand only once. Results filed as inconclusive are left out. Some compounds were tested as several samples or in several runs, with calls that do not always agree. Active and inactive are the calls of the source. Unless noted, calls follow the shape of the full dose curve.

Assay [1] is described as follows: Nuclear factor erythroid 2-related factor 2/antioxidant responsive element (Nrf2/ARE) small molecule agonists: qHTS cell viability counter screen in human keratinocytes (AID 1919968; active = well fitted curve in the direction sought with a large enough effect in the repeat runs; an effect the other way counts as inactive or inconclusive; also: nearly all actives have a fitted effect of over 55% in size; also: potency is read from the fitted curve at half-maximal effect). The gist of the method: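 Viability counter-screen: KeratinoSens reporter cells, DMSO-delivered compounds, 23 h at 37 C, CellTiter-Fluor fluorescence.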
Background: In qHTS, concentration-response curves come from the screen itself.

The nature of assay [2]: Nuclear factor erythroid 2-related factor 2/antioxidant responsive element (Nrf2/ARE) small molecule agonists: luciferase reporter gene qHTS assay in human keratinocytes (AID 1919969). Also: nearly all actives have a fitted effect of over 35% in size. Also: potency is read from the fitted curve at half-maximal effect.
The target of assay [3] is Gonadotropin-releasing hormone receptor (Homo sapiens) (UniProt P30968). The experiment in a line: Human gonadotropin-releasing hormone receptor (GnRHR) small molecule agonists, calcium flux assay in GnRHR-HEK293 cells (AID 1920063). Also: nearly all actives have a fitted effect of over 35% in size. The gist of the method:
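Tox21-format agonist screen using human GnRHR-expressing HEK293 cells and a fluorescent calcium dye; kinetic 3-min fluorescence reading after compound addition, 15-point concentration series run in triplicate.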
For orientation: A change in cytosolic calcium serves as a functional read-out for many receptors and channels.

For assay [4], the target named is KiSS-1 receptor (Homo sapiens) (UniProt Q969F8). Kind of assay: Human kisspeptin (KISS1R) small molecule agonists, calcium flux assay in KISS1R-HEK293 cells (AID 1920064; active = well fitted curve in the direction sought with a large enough effect in the repeat runs; an effect the other way counts as inactive or inconclusive). In short, it runs like this:
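Intracellular calcium mobilization in KISS1R-HEK293 cells was recorded by fluorescence (Ex/Em 480/540) for 3 min following compound addition to cells pre-loaded 1 h with calcium dye.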

Assay [5] in a line: G protein-coupled receptor (GPCR) small molecule agonists, calcium flux assay: HEK293 wild type cell line counter screen (AID 1920065). In short, it runs like this: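 In this agonist-mode screen, ATP is the positive control and DMSO the vehicle. Cells grow 18 h before a 1 h dye incubation at 37 C; signal is taken at Ex/Em 480/540 over 3 min.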
A short description of assay [6]: p53 small molecule agonists, cell-based qHTS assay with human liver microsomes (AID 1963577).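 Also: p53 response element beta-lactamase reporter cells with liver microsomes plus NADPH.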 In short, it runs like this:
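p53RE-bla cells; 5 h settle, 37 C/5% CO2; cpd + HLM 0.5 mg/mL + NADPH 0.5 mg/mL (final); 16 h 37 C; LiveBLAzer 2 h RT dark; fluorescence readout.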

Assay [7] can be described thus: p53 small molecule agonists, cell-based qHTS assay with rat liver microsomes (AID 1963578). In short, it runs like this: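 Rat liver microsome activation: microsomes 0.5 mg/mL, NADPH 0.5 mg/mL final; p53RE-bla cells, 16 h 37 C; LiveBLAzer readout, 2 h RT dark.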
Assay [8] in a line: p53 small molecule agonists, cell-based qHTS assay with human liver microsomes: qHTS cell viability counter screen (AID 1963579). Also: nearly all actives have a fitted effect of over 45% in size. Also: potency is read from the fitted curve at half-maximal effect. The gist of the method:
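Luminescent CellTiter-Glo read-out, 30 min at room temperature, gauged cytotoxicity in p53RE-bla cells exposed 16 h at 37 C to DMSO-dissolved compounds with metabolic activation by human liver microsomes and NADPH, each 0.5 mg/mL final.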

Assay [9] in a line: p53 small molecule agonists, cell-based qHTS assay: qHTS cell viability counter screen (AID 1963581). Also: nearly all actives have a fitted effect of over 45% in size. The gist of the method: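 Compounds are pinned onto HCT-116 p53RE-bla cells and left 16 h at 37 C. Following the reporter FRET read, ATP is quantified by CellTiter-Glo luminescence after 30 min at room temperature.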
Assay [10] is described as follows: p53 small molecule agonists, cell-based qHTS assay (AID 1963582; active = well fitted activation curve with a large enough effect in the signal ratio in the repeat runs, not every such curve was filed as active; the % refers to the signal ratio; also: potency is read from the fitted curve at half-maximal effect). The gist of the method: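 Agonist activity was scored from beta-lactamase FRET fluorescence in p53RE-bla cells treated 16 h at 37 C with compounds in DMSO, substrate incubation being 2 h at room temperature.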
Assay [11] deals with 5-hydroxytryptamine receptor 2A (Homo sapiens) (UniProt P28223). Kind of assay: 5-hydroxytryptamine receptor 2A (HTR2A) small molecule agonists, cell-based qHTS assay (AID 1963587). Also: nearly all actives have a fitted effect of over 30% in size. In short, it runs like this: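 HTR2A-CHO cells, plated 18 h at 37 C/5% CO2, dye-loaded 1 h at 37 C; compounds in DMSO added by pin tool (agonist mode). Intracellular calcium flux read as kinetic fluorescence on FDSS over 2 min at 1 s intervals.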

Assay [12] deals with Muscarinic acetylcholine receptor M1 (Homo sapiens) (UniProt P11229). Kind of assay: Cholinergic receptor muscarinic 1 (CHRM1) small molecule antagonists, cell-based qHTS assay (AID 1963588). Also: nearly all actives have a fitted effect of over 40% in size. The gist of the method: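 CHRM1-CHO calcium-flux assay, antagonist mode. Cells were seeded 18 h, dye-loaded 1 h at 37 C and given compound for 5 min at RT, then acetylcholine was added at 50nM. FDSS fluorescence was read 3 min; 15 concentrations, three runs.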

Assay [13] has the same target. The experiment in a line: Cholinergic receptor muscarinic 1 (CHRM1) small molecule agonists, cell-based qHTS assay (AID 1963589). Also: nearly all actives have a fitted effect of over 35% in size. The gist of the method:
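Stable CHRM1-CHO cells (human receptor) were incubated 18 h, dye-loaded for 1 h at 37 C and exposed to test compounds for agonist activity, with calcium-dependent fluorescence followed kinetically.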

Assay [14] is described as follows: cAMP Responsive Elements (CRE) small molecule agonists, cell-based qHTS assay (AID 1963590). In short, it runs like this:
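FRET-based beta-lactamase readout (LiveBLAzer B/G, 2 h RT) quantified CRE activation in HEK 293T CRE-bla cells after 3 h treatment with DMSO-dissolved compounds.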

Assay [15] in a line: cAMP Responsive Elements (CRE) small molecule antagonists, cell-based qHTS assay (AID 1963591; active = well fitted inhibition curve with a large enough effect in the signal ratio in the repeat runs, not every such curve was filed as active; the % refers to the signal ratio; also: potency is read from the fitted curve at half-maximal effect). In short, it runs like this: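 qHTS in CRE-bla HEK 293T cells: compound in DMSO, then 0.25 uM NKH477 (final), 3 h at 37 °C/5% CO2; beta-lactamase FRET read-out after 2 h substrate incubation.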
For assay [16], the target named is Beta-2 adrenergic receptor (Homo sapiens) (UniProt P07550). Kind of assay: Adrenergic beta2 receptor (ADRB2) small molecule antagonists, cell-based qHTS assay (AID 1963592). Also: series mostly up to about 92 µM; nearly all actives have a fitted effect of over 50% in size. The gist of the method: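 Cells (CHO, stable ADRB2 overexpression) incubated 18-20hr at 37C; compounds added from DMSO; agonist mix (1nM isoproterenol, 100uM IBMX, 25uM Ro-20-1724) added; 0.5hr RT; d2-cAMP and anti-cAMP-cryptate added; 1hr RT; 665/615 nm read.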

Assay [17] concerns the target D(2) dopamine receptor (Homo sapiens) (UniProt P14416). The experiment in a line: Dopamine D2 receptor (DRD2) small molecule agonists, cell-based qHTS assay (AID 1963594). Also: nearly all actives have a fitted effect of over 35% in size. The gist of the method:
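HEK293 cells stably expressing DRD2 were cultured 24 h at 37 C, then given Ro20-1724 (0.1 mM final) and compounds for 10 min at room temperature. NKH477 (200nM) was then added for 30 min. cAMP was read by HTRF.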

The target is the same in assay [18]. The experiment in a line: Dopamine D2 receptor (DRD2) small molecule antagonists, cell-based qHTS assay (AID 1963595; active = well fitted inhibition curve with a large enough effect in the signal ratio in the repeat runs, with a control signal flat; the % refers to the signal ratio). In short, it runs like this:
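Antagonist mode in DRD2-HEK293 cells: after compound addition with 0.1 mM Ro20-1724, cells received quinpirole (12 nM) and NKH477 (200 nM) for 30 min at room temperature; HTRF cAMP read after 1 h detection.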

Assay [19] has as its target 5-hydroxytryptamine receptor 2A (Homo sapiens) (UniProt P28223). The experiment in a line: 5-hydroxytryptamine receptor 2A (HTR2A) small molecule antagonists, cell-based qHTS assay (AID 1963586). Also: nearly all actives have a fitted effect of over 45% in size. In short, it runs like this: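 Antagonist-mode intracellular calcium assay: DOI (4 nM) added after 5 min compound pre-incubation at room temperature to dye-loaded HTR2A-CHO cells. Fluorescence followed for 3 min, sampled every second.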

In assay [20] the target is Beta-2 adrenergic receptor (Homo sapiens) (UniProt P07550). Kind of assay: Adrenergic beta2 receptor (ADRB2) small molecule agonists, cell-based qHTS assay (AID 1963593).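 Also: CHO cells stably overexpressing human ADRB2.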 The gist of the method:
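CHO cells stably over-expressing ADRB2 were plated overnight at 37C, then dosed with compounds plus a stimulation mix containing 100uM IBMX and 25uM Ro-20-1724 for 0.5hr at room temperature. cAMP was measured by HTRF competition, 1hr.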

Chain of Muscarinic acetylcholine receptor M1 (Homo sapiens) (P11229 whole entry, looked up): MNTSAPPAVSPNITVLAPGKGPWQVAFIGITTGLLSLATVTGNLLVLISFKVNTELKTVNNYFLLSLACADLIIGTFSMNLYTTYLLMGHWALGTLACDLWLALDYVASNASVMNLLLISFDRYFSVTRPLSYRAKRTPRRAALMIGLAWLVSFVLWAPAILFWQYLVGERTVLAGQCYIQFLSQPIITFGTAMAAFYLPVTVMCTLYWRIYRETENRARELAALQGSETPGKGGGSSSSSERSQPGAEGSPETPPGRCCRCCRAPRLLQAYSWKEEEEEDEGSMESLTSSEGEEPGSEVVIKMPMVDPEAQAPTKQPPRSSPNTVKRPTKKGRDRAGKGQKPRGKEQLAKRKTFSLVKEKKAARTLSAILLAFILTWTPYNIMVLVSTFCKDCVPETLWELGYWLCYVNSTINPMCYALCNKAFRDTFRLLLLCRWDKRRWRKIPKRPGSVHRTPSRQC
Chain of Gonadotropin-releasing hormone receptor (Homo sapiens) (P30968 whole entry, looked up): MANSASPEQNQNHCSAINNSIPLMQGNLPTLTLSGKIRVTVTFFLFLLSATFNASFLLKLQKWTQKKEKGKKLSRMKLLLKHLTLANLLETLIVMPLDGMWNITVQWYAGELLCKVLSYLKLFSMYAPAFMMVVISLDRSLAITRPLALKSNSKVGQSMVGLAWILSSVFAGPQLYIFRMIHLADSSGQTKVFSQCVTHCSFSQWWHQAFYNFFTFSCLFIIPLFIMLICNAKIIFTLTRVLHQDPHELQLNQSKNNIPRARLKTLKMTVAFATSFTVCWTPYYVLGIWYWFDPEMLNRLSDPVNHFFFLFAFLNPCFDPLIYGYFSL
Chain of D(2) dopamine receptor (Homo sapiens) (P14416 whole entry, looked up): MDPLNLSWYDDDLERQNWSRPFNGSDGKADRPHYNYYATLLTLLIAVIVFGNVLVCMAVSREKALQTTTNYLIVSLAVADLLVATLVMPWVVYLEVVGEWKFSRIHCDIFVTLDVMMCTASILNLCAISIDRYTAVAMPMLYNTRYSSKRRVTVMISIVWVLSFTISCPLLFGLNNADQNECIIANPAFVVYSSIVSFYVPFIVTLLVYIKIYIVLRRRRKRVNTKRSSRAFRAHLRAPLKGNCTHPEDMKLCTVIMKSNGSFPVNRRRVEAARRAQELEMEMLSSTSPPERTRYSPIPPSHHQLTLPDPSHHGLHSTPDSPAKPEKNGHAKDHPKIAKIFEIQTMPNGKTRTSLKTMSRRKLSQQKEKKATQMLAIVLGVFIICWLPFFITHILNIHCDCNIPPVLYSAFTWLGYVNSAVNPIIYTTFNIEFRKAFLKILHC
Chain of 5-hydroxytryptamine receptor 2A (Homo sapiens) (P28223 whole entry, looked up): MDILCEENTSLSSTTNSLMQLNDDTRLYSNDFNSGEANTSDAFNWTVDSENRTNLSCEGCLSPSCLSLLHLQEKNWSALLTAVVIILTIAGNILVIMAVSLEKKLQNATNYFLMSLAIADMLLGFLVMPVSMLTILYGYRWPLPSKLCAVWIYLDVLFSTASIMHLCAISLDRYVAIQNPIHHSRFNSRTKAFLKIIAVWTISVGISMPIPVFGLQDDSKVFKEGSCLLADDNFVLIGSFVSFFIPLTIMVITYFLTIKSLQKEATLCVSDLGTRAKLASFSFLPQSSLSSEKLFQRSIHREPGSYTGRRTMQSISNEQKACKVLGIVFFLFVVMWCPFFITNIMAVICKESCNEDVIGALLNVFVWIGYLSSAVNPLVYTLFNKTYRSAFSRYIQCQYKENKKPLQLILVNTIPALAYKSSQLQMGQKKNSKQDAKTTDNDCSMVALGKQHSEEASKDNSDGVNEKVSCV
Chain of Beta-2 adrenergic receptor (Homo sapiens) (P07550 whole entry, looked up): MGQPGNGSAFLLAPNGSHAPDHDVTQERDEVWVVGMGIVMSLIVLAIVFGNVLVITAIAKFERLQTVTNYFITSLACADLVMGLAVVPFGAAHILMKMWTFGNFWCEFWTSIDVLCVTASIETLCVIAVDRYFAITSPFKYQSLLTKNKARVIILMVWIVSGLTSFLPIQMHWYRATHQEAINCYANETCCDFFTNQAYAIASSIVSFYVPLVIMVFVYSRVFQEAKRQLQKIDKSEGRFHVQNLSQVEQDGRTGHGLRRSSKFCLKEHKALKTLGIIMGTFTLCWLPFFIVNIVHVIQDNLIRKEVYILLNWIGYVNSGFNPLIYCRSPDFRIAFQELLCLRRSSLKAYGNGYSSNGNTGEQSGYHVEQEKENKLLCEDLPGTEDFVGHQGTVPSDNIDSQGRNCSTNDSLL
Chain of KiSS-1 receptor (Homo sapiens) (Q969F8 whole entry, looked up): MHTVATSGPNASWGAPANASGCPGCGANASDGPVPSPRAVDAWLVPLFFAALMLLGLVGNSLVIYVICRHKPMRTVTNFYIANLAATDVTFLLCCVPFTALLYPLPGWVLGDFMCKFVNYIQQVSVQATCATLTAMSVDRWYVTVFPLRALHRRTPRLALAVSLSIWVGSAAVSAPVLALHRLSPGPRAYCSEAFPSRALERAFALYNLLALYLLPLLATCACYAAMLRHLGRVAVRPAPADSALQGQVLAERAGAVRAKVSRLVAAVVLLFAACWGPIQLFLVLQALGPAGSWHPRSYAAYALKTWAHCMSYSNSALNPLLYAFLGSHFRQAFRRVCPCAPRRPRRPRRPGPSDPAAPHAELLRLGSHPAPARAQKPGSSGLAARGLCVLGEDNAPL

Take `CC1(C)O[C@H]2CC(=O)OC[C@]23[C@H]2CC[C@@]4(C)[C@H](c5ccoc5)OC(=O)[C@H]5O[C@]54[C@]2(C)C(=O)C[C@@H]13`: the Potency result in assay [1], in [2], in [3], in [4], in assay [5] and in assay [6] was “inactive” each time. For the same molecule, the Potency entry in assay [7], in [8], in assay [9], in assay [10], in [11] and in assay [12] was “inactive” throughout. Besides, the Potency entry in assay [13], in assay [14], in [15], in assay [16], in assay [17] and in [18] was “inactive” throughout.

Consider `CC1(C)[C@@H]2CC[C@@]1(C)[C@H](O)C2`, for which the Potency entry in assay [1], in assay [2], in assay [3], in [4], in [5] and in [6] was “inactive” in each case. Besides, the Potency result in [7], in assay [8], in assay [9], in assay [19], in [11] and in assay [12] was “inactive” throughout. In addition, the Potency entry in [13], in assay [14], in [15], in [16], in [20] and in [17] was “inactive” each time. Further, the Potency result in assay [18] was “inactive”.

Take `NCC1(Cc2noc(=O)[nH]2)CCCCC1`: the Potency result in assay [1], in assay [2], in assay [3], in assay [4], in assay [5] and in [6] was “inactive” throughout. The Potency result in [7], in assay [9], in [10], in assay [19], in assay [11] and in [12] was “inactive” throughout. The Potency entry in assay [13], in [14], in assay [15], in assay [16], in [20] and in assay [17] was “inactive” throughout. In assay [18], the Potency entry is “inactive”.

In the case of `CC(C)(C)C(=O)OCOC(=O)C1N2C(=O)CC2S(=O)(=O)C1(C)C` (centres undefined), the Potency entry in [1], in [2], in [3], in assay [4], in assay [5] and in [6] was “inactive” each time. Moreover, the Potency result in [7], in assay [9], in [10], in assay [19], in assay [11] and in assay [12] was “inactive” each time. Moreover, the Potency entry in assay [13], in [14], in [16], in assay [20], in assay [17] and in assay [18] was “inactive” each time. Besides, the Potency in [15] was 11.9 nM (active).

For the molecule `CCCCCCCCS`, the Potency result in assay [1], in [2], in [3], in assay [4], in [5] and in assay [6] was “inactive” in each case. The Potency result in assay [7], in assay [8], in [9], in [19], in assay [11] and in assay [12] was “inactive” in each case. Besides, the Potency entry in assay [13], in [14], in assay [15], in [16], in [17] and in assay [18] was “inactive” in each case.

Regarding `COC(=O)Nc1nc2ccc(Sc3ccccc3)cc2[nH]1`, the Potency result in assay [1], in [3], in assay [4], in assay [5], in assay [6] and in assay [7] was “inactive” in each case. In addition, the Potency result in [8], in [15], in assay [16], in assay [20], in assay [17] and in assay [18] was “inactive” in each case. Moreover, the Potency was 30.6 µM (active) and 3.35 µM (active) in assay [2]; 363 nM (active) in assay [10].

Regarding `CSc1ccc2c(c1)N(CCC1CCCCN1C)c1ccccc1S2` (centres undefined), the Potency is 24.2 µM (active) and 26.6 µM (active) in assay [1]; 45.6 µM (active) and inactive in assay [8]. The Potency entry in [2], in assay [3], in assay [4], in assay [5], in assay [6] and in assay [7] was “inactive” throughout. For the same molecule, the Potency result in assay [9], in assay [16], in assay [20] and in [17] was “inactive” each time.

For the origin of these results see PubChem BioAssay (Tox21).
